TIM10 inh = growth inhibitors of TIM10 yeast strain; 1.4% of 330,000 active; inhibition, % at 10 µM; S. cerevisiae TIM10 strain growth, BacTiter-Glo luminescence, 24 h;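 active means inhibition of 40% or more at the single tested concentration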;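 further: wild-type TIM10 isogenic control strain grown at permissive 25 °C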
Mdm2-MdmX inh = disrupts the human Mdm2-MdmX interaction; O15151+Q00987; SaOS-2 split-luciferase Mdm2/MdmX complementation, luminescence; inhibition, % at 8 µM; 3% of 330,000 active; AID 485346;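 active means inhibition of at least 50% at 8 µM in the primary screen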
Target sequence (O15151 whole entry, looked up): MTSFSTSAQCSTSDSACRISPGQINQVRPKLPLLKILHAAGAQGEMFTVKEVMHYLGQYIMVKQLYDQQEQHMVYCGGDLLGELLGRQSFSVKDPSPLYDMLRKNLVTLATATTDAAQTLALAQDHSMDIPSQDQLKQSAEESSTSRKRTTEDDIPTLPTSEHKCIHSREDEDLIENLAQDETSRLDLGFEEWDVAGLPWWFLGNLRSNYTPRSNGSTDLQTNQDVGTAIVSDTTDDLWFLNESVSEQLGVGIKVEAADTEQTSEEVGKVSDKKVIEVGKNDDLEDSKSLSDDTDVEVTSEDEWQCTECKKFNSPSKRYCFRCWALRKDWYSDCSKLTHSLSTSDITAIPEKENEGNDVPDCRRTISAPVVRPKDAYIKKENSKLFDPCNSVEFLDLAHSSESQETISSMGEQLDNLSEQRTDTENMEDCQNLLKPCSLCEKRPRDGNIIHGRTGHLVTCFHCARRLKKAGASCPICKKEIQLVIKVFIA
Target sequence (Q00987 whole entry, looked up): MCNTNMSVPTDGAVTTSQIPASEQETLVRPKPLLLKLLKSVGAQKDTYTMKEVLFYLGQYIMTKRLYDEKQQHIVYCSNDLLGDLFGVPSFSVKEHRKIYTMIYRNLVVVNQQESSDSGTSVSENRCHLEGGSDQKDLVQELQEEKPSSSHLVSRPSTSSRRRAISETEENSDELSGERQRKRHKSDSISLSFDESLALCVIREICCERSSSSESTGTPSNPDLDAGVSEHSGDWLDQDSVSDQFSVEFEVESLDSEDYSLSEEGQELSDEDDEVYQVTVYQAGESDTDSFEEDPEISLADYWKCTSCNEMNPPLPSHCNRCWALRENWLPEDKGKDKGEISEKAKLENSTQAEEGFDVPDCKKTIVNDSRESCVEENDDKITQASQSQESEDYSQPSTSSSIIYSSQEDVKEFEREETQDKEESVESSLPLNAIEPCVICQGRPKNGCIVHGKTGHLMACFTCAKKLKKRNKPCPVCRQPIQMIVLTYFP
tim10-1 inh = tim10-1 yeast growth inhibition. S. cerevisiae tim10-1 ts strain growth, BacTiter-Glo, 24 h. inhibition, % at 20 µM. 2.2% of 330,000 active. AID 463190;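 active means inhibition of at least 40%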;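 further: mutant grown at 25 °C; 0% = DMSO wells with yeast and 100% = wells holding no yeast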
MPTP block = permeability transition pore inhibition | isolated mouse mitochondria, Ca2+ swelling absorbance, 30 min | inhibition, % at 10 µM | 1.4% of 360,000 active;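 active means inhibition of 50% or more, scaled per plate between neutral and stimulator controls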;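 further: 0% = DMSO wells given calcium and 100% = 1 mM EGTA wells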
tim23-1 inh = inhibits growth of tim23-1 mutant yeast. S. cerevisiae tim23-1 growth, BacTiter-Glo luminescence, 24 h. inhibition, % at 20 µM. 1.3% of 330,000 active;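 active means growth inhibition of the mutant yeast at or above 50%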;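 further: temperature-sensitive mutant grown at 25 °C; plate controls were DMSO-treated mutant yeast for no effect and medium wells lacking yeast for full effect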
Mdm2-MdmX conf = human Mdm2/MdmX binding inhibition, confirmed; 55% of 10,000 active; AID 489028; inhibition, % at 8 µM; luminescent assay; shares compounds with Mdm2-MdmX inh; in the data active means inhibition above about 40%
FLuc counter = counter-screen for Mdm2/MdmX inhibitors: full-length luciferase. shares compounds with Mdm2-MdmX inh. inhibition, % at 8 µM. 77% of 6,200 active. SaOS-2 full-length luciferase counterscreen, luminescence. AID 504607;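 active means mean inhibition at 8 µM reaching about 37%, which flags the compound as non-specific, limit read from the data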;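 further: p53-null SaOS-2 cells with luciferase driven by a doxycycline-inducible promoter; compound on cells about two nights before reading with doxycycline added after day one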
* marks the source's active call; other numbers are inactive results; · = no result shown. Most compounds without a hit are left out; they make up all but 6.3% or so of the library.

SMILES	TIM10 inh	Mdm2-MdmX inh	tim10-1 inh	MPTP block	tim23-1 inh	Mdm2-MdmX conf	FLuc counter
Cn1c(/C=C/c2ccc(Cl)cc2Cl)c([N+](=O)[O-])c(=O)n(C)c1=O	31	100*	23	1	17	76*	11
COc1ccccc1CNC(=O)C1(C)CCN1C(=O)C1(c2ccccc2)CC1 (centres undefined)	·	·	·	1	·	·	·
CC(=O)n1cc(Nc2ccc([N+](=O)[O-])cc2)c2ccccc21	-20	6	4	0	-19	·	·
COc1ccc(C(=O)n2cc(C(=O)c3cc(C)ccc3O)cn2)cc1OC	26	46	20	2	48	·	·
Nc1c(C(=O)Nc2ccc(F)cc2)sc(=S)n1-c1ccccc1F	8	72*	10	0	-11	3	·
Cn1c(=O)c(/C(N)=N/OC(=O)c2ccccc2)cn(-c2ccccc2)c1=O	8	58*	4	6	4	25	·
Cc1ccnc(NC(=O)CCCOc2cc(=O)n(C)c3ccccc23)c1	17	75*	17	0	20	84*	117*
CCOC(=O)c1sc(=NC(=O)c2cccc(C)c2)n(C)c1C	37	-67	5	-1	3	·	·
CCCNC(=O)Nc1ccsc1C(=O)OC	5	9	5	1	1	·	·
NC1=NC2OC(CO)C(O)C2O1 (centres undefined)	·	·	·	-1	·	·	·
CC1(C)Oc2ccc3ccc(=O)oc3c2C[C@H]1O[C@@H]1O[C@H](CO)[C@@H](O)[C@H](O)[C@H]1O	-3	-29	-12	-3	9	·	·
c1ccc(-c2cc3ccccc3[nH]2)cc1	15	2	23	4	40	·	·
CCN(CC)CCOC(=O)c1ccc(N/C=C(/C#N)c2nc(-c3cccc(OC)c3)cs2)cc1	12	61*	5	0	11	9	·
COC(=O)c1cccc(Nc2nc(-c3cccnc3)nc3ccccc23)c1	4	70*	14	17	31	43*	72*
Cc1cc(/C=C(\C#N)c2nc3ccccc3[nH]2)c(C)n1C	25	-15	-1	2	15	·	·
COc1ccc(C(C)(O)c2nc(-c3ccc(N(C)C)cc3)cs2)cc1 (centres undefined)	·	·	·	5	·	·	·
CCN1C(=O)c2cccc3c(S(=O)(=O)Nc4ccccn4)ccc1c23	2	75*	-1	1	8	46*	68*
COc1ccc(-c2sc3ccccc3c2/C=C/c2ccncc2)cc1	-71	4	-110	-1	-45	·	·
CC(C)CN=C(NS(=O)(=O)c1ccccc1)C(Cl)(Cl)Cl	16	88*	10	2	37	81*	36
O=c1cccc2c1c1cc[nH]c3ccc(=O)n2c31	1	73*	8	3	9	68*	53*
CCCCOC(=O)NS(=O)(=O)c1sc(CC(C)C)cc1-c1ccc(Cn2c(CC)nc3c(C)cc(C)nc32)cc1	3	89*	16	·	21	40	72*
CSCCC(NC(=O)c1cccc([N+](=O)[O-])c1)c1nc2ccccc2[nH]1 (centres undefined)	7	12	2	6	6	·	·
C/C(=N\Nc1ccc(S(=O)(=O)Nc2ccccc2)cc1[N+](=O)[O-])c1ccncc1	7	8	4	·	-6	·	·
CCCCc1nnc(NC(=O)CCS(=O)(=O)c2ccc(C)cc2)s1	5	57*	8	0	11	-5	·
COc1cc2c(c(OC)c1OC)-c1ccc(NC(=O)c3ccc(F)cc3)c(=O)cc1[C@@H](NC(C)=O)CC2	15	62*	27	1	28	52*	78*
SMILES	TIM10 inh	Mdm2-MdmX inh	tim10-1 inh	MPTP block	tim23-1 inh	Mdm2-MdmX conf	FLuc counter
O=C(CN1C(=O)/C(=C\c2ccc(F)cc2)Oc2ccccc21)N1CCN(c2ccccn2)CC1	-4	79*	6	8	-29	32	79*
CC(C)(C(=O)N1CCC1(C)C(=O)Nc1ccccc1Br)c1ccccc1 (centres undefined)	·	·	·	0	·	·	·
COc1ccc(-c2cccc(-c3cc(=O)oc4cc5c(cc34)OCO5)c2)cc1	-3	54*	5	-1	37	24	·
O=C(Nc1cccnc1Cl)c1cc(-c2ccc(Cl)cc2)on1	-12	54*	-5	1	-2	-2	·
COc1ccc(C=C(c2nc3ccccc3s2)c2nc3ccccc3s2)cc1O	30	58*	30	1	35	45*	63*
COc1ccc(C(=O)Nc2cc(C)on2)c(OC)c1	-7	-58	-5	0	-3	·	·
CC(C)n1cnc2cc(NC(=O)c3ccco3)ccc21	-4	-26	1	0	30	·	·
CC(=O)c1ccc(N2CCN(C(=O)c3cc(-c4ccncc4)nc4ccc(Br)cc34)CC2)cc1	11	58*	-3	0	-30	37	105*
COc1cccc(C2c3cc4c(cc3OC(NNC(N)=O)C2C)OCO4)c1O (centres undefined)	·	·	·	0	·	·	·
CCOC(=O)c1ccccc1NC(=O)c1cn(-c2ccc(C)c(C)c2)c(=O)c2ccccc12	12	69*	14	2	18	29	·
COc1ccccc1C1c2ccc3ccccc3c2Oc2ncn(CCCO)c(=N)c21 (centres undefined)	6	74*	33	1	24	43*	61*
O=C1C2C3C=CC(C3)C2C(=O)N1c1cccc(-c2nc3ccccc3o2)c1 (centres undefined)	-6	17	-17	-5	-11	·	·
Fc1ccc(NC(=S)N2CCCC2)cc1Cl	-3	-8	10	0	9	·	·
Cn1nnnc1Sc1ncnc2scc(-c3ccc[nH]3)c12	11	69*	9	-1	16	47*	29
CCCSc1nc2c(cnn2-c2ccccc2)c(=O)[nH]1	-4	0	12	0	12	·	·
CCCCCC(=O)N/N=C(\C)c1ccccn1	-1	61*	16	-3	-16	8	·
COc1cc(OC)cc(C(=O)O/N=C(\N)c2ccccn2)c1	1	54*	3	1	23	-4	·
O=C(CCCN1C(=O)/C(=C\c2cccs2)SC1=S)Nc1ccccn1	11	70*	15	1	-3	64*	38*
CCCC(=O)Nc1nnc(/C=C/c2ccc(OC)cc2)s1	11	-12	-3	1	11	·	·
Cc1sc(NC(=O)Cn2[nH]c(=O)c3ccccc3c2=O)nc1-c1ccccc1	8	56*	23	2	4	8	·
O=C(Nc1nc2ccccc2s1)c1ccc2sc([C@H]3C[C@H](O)[C@@H](CO)O3)nc2c1	·	·	·	1	·	·	·
Cc1cnc(C=O)c2cccc([N+](=O)[O-])c12	·	·	·	1	·	·	·
Cc1cccc(-n2c(C)n[nH]c2=S)c1	14	9	17	-1	21	·	·
CCN(CC)CCOC(=O)c1ccc(NC(=O)c2cn(-c3ccccc3)nc2-c2cccs2)cc1	40	50*	13	6	27	39	101*
C=C1CCC2[C@](C)(CO)[C@H](O)CC[C@@]2(C)[C@@H]1C/C=C1\C(=O)OC[C@H]1O (some centres undefined)	4	69*	9	-1	14	63*	27

Screens as filed in PubChem BioAssay.
